Sampled rows, rich in hits. Any-hit rate of the full collection: about 0.62%.
miR-21 act – qHTS Assay for Modulators of miRNAs and/orActivators of miR-21 | HeLa miR-21 FLuc reporter, luciferase, 48 h | Potency, µM (top dose mostly 38.3 µM), inactives show top-dose activity change, positive = activation, most hits filed as activators | 340,000 tested, under 10 active | AID 2288, 2010;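 further: % of control where 0% means no effect; miR-21 action dims this reporter so a rising signal means less miR-21 action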
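HeLa cells endogenously expressing miR-21, stably carrying CMV-driven firefly luciferase with a downstream miR-21 binding site, 2000 cells/well. Titrations up to approximately 40 uM, 48 hours; luciferase luminescence read.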
Epigenetic derep – Quantitative High-Throughput Screen for Regulators of Epigenetic Control. murine LDR cells, GFP reporter derepression, 30 h. Potency, µM (doses to about 53.9 µM), for the others: top-dose GFP activation, hits mostly activators. 280,000 compounds, 0.2% hits. AID 1865, 2009; further: potency means the concentration at half of the fitted maximal effect; % of control where 0% means no effect; nearly all actives have a fitted effect of over 60% in size
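Murine LDR cells carrying a silenced, genomically integrated CMV-driven GFP reporter were exposed to compound for 30 hours at 37 C. After PBS washes, GFP-positive cells (20–120 um objects) were counted by laser-scanning microplate cytometry.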
uPA surface inh – qHTS for Inhibitors of Cell Surface uPA Generation; cell surface uPA generation assay, qHTS; Potency, µM (highest dose often 38.3 µM), for inactives: top-dose activity change, negative = inhibition, usual class: inhibitors; 330,000 compounds, 0.31% hits; AID 540303, 2011; active means well fitted inhibition curve with a large enough effect; inconclusive means small, poorly fitted or top-dose-only effect; inactive means no such curve, though single readings can be large or run the other way; tested in mouse RAW 264.7 cells; further: potency means the concentration at half of the fitted maximal effect; on the % scale 0 is the no-effect control and ±100 the full control effect; nearly all actives have a fitted effect of over 55% in size
p53 reactivator – qHTS assay for re-activators of p53 using a Luc reporter; AID 504706, 2011; H1299 p53-A138V BP100-luciferase reporter, luminescence, 24 h; Potency, µM (doses to about 92.2 µM), inactives show at the top dose activity change, positive = activation, usual class: activators; 320,000 compounds, 0.063% hits; further: potency means the concentration at half of the fitted maximal effect; % of control where 0% means no effect; nearly all actives have a fitted effect of over 45% in size
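H1299 (p53-null), stable ts p53-A138V + BP100-Luc; 1000 cells/well, Opti-MEM/10% FBS; cpd 4 pt, 1:5; 24 h, 37 deg C, 5% CO2; detection reagent 10 min RT; luminescence.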
PINK1 modulator – A Quantitative High throughput Screen to Identify Chemical Modulators of PINK1 Expression | Potency, µM (top dose mostly 76.6 µM), for inactives: at the highest dose activation (PINK1 increase), hits mostly activators | 410,000 compounds, 0.2% hits | PINK1 immunofluorescence, high-content cytometry, 24 h | AID 624263, 2012; active means well fitted activation curve with a large enough effect; inconclusive means small, poorly fitted or top-dose-only effect; cell line not stated here; further: potency means the concentration at half of the fitted maximal effect; % of control where 0% means no effect; nearly all actives have a fitted effect of over 65% in size
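Readout is PINK1 immunofluorescence, quantified alongside mitochondrial, cell and nuclear markers by laser-scanning microplate cytometry. Cells from a stable line were exposed to compound titrations (5 concentrations) for 24 hours, with CCCP controls.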
IL2 activator – qHTS of IL-2 Activators; IL-2 activation reporter assay, cell-based qHTS; stimulated with anti-CD3/CD4/CD28 beads; in transgenic mouse T cells; 360,000 compounds, 0.065% hits; activation, % (series mostly up to about 46 µM); AID 652025, 2013; in the data active means activation above about 50%; inconclusive means mostly about 30% to 49%; further: 0% is about no effect
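Using fluorescent plate cytometry, EGFP and DsRed are detected in transgenic mouse T cells stimulated 18 h at 37 degrees C with antibody-coated beads after 60 min compound pretreatment.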
* hit, by the source's call; ? = inconclusive; . = no result given; ! = not active in a repeat; [ ] = dose if it differs, or a comment. Unless noted, the call rests on the fitted dose curve; in most records, active means well fitted curve in the direction sought with a large enough effect; inconclusive means small, poorly fitted or top-dose-only effect, or another doubt; inactive means no such curve, though single readings can be large; an effect the other way counts as inactive or inconclusive.

SMILES | miR-21 act | Epigenetic derep | uPA surface inh | p53 reactivator | PINK1 modulator | IL2 activator
C[n+]1c(/C=C/c2ccc(N)cc2)sc2ccccc21 | . | . | . | . | 0% | .
O=[N+]([O-])c1ccc(O/N=[N+](\[O-])N2CCN(c3ccccc3)CC2)c([N+](=O)[O-])c1 | . | . | . | . | 2% | .
CCOc1ccc(NC(=O)c2ccncc2)cc1 | -26% | 0% | -1% | 18% | -1% | 4
COCc1ccc(CN2CCOc3ccc(C4=CCCCC4)cc3C2)o1 | . | . | . | . | 0% | .
COc1ccccc1-n1c(CCC(=O)O)ccc1-c1ccccc1 | -20% | . | -4% | . | 0% | 1
O=C(NC(=O)c1ccccc1O)c1ccc(C(F)(F)F)cc1 | -20% | 0% | 2% | 20% | 32µM* | 1
CCOC(=O)c1ccc(NC(=O)Cn2nc(SC)c(S(=O)(=O)c3ccc(Cl)cc3)c2N)cc1 | ? | -2% | . | . | 18µM* | .
S=C(NCc1ccco1)N1CCN(Cc2ccco2)CC1 | -1% | -2% | 1% | 6% | -1% | -1
O=[N+]([O-])c1ccc(Oc2cccc3cccnc23)c([N+](=O)[O-])c1 | 20% | 13µM* | -9% | -22% | 6% | 0
CCCCSc1c(C)c2cc3c(cc2[nH]c1=O)OCO3 | -9% | 4% | 10% | 3% | 5.6µM* | -1
CCOC(=O)C1CCN(C(=O)c2ccc(N(C)S(C)(=O)=O)cc2)CC1 | 1% | 1% | 2% | 0% | -4%[38.3 µM] | 6
C/C(=N\NC(=S)NCc1ccccc1)c1ccccc1 | -43% | 7% | 1% | ? | 3% | -2
CN(C)S(=O)(=O)c1cccc(NC(=S)Nc2cc(Cl)cc(Cl)c2)c1 | 9% | 1% | 7% | 6% | ? | -1
COc1ccc(-c2cc(C(=O)Nc3sc4c(c3C#N)CCCC4)c3ccccc3n2)cc1 | -11% | 0% | -4% | 11% | 16% | 3
Cc1ccc(NCc2ccc(O)c3ncccc23)cc1C | -27% | -1% | 3% | 1% | ? | -2
Cc1ccc2c3c(c(SCC(=O)Nc4nonc4C)nc2c1)CCCC3 | -1% | 3% | -11% | -4% | 10µM* | 1
COc1ccc(C2CC(=O)N3CN(c4ccc(C)c(Cl)c4)CSC3=C2C#N)cc1OC (stereo not drawn) | -24% | 2% | 7.1µM* | 1% | 2% | 2
COC(=O)c1cc(CNC(=O)c2cccc(N(C)C)c2)cc(NC(=O)c2ccccc2Cl)c1 | . | . | . | . | -1% | .
Cc1sc2ncnc(N/N=C/c3cccc(O)c3)c2c1C | -65% | 0% | 5% | ? | -1% | -5
COc1cc(C(=O)Nc2ccc3c(c2)ncn3C)cc(OC)c1OC | 2% | . | ? | 19% | 9% | 2
COc1ccc(C(=O)C(CN2CCCC2)c2ccccc2)cc1 (stereo not drawn) | ? | -1% | -10% | -29% | -2% | -4
O=c1c[n+]([O-])c2ccccc2n1OCc1c(F)cccc1F | -7% | 13µM* | -13% | 1% | 0% | 0
CCc1ccc(-c2csc(NC(=O)Oc3ccccc3)n2)cc1 | -67% | -1% | 1% | 14µM* | 1% | -2
CC(C)NC(=O)c1cc(-c2ccc(Br)cc2)on1 | -49% | -1% | -2% | ? | 10µM* | -1
Cc1ccc(NC(C(=O)c2ccccc2)c2ccccc2)cc1 (stereo not drawn) | . | . | -2% | . | 35µM* | 0
SMILES | miR-21 act | Epigenetic derep | uPA surface inh | p53 reactivator | PINK1 modulator | IL2 activator
O=C1CCCC2=C1C1(CCCC1)N=C(Nc1nc3ccccc3s1)N2 | 2% | ? | 2% | 1% | 11µM* | -2
CCC(C(=O)NCCc1cc(OC)ccc1OC)n1nc(C)c2sc3ccccc3c2c1=O (stereo not drawn) | -16% | 13µM* | . | . | 3% | .
CCCCCOc1ccc(NC(=O)c2cc(SC)ccc2Cl)cc1 | -3% | 0% | 1% | 1% | 14µM* | 2
O=C(NCCN1CCOCC1)c1cnn(-c2ncc3c(n2)-c2ccccc2CC3)c1C1CC1 | . | . | . | . | -1% | .
CCOc1ccc(NC(=O)c2cc(SC)ccc2Cl)cc1 | -6% | 2% | -9% | -2% | 2% | -1
Cc1ccc(NC(=O)/C(C#N)=C\c2ccc(-c3ccc(Cl)cc3)o2)c(C)c1 | -4% | 3.5µM* | . | . | 0% | .
COc1ccccc1CNS(=O)(=O)c1ccc(-c2cnc(C3CC3)o2)cc1 | 17% | -3% | 0.28µM* | -2% | 2% | 0
CC(=O)Nc1cc(C(=O)OCC(=O)c2ccc(Cl)cc2Cl)ccc1C | -4% | -1% | . | 8% | ? | 1
O=C1Nc2ccccc2/C1=C/c1cnc(-c2ccccc2)[nH]1 | -55% | 22µM* | 3% | 23% | 45µM* | 1
COc1cccc(/C=N/NC(=O)c2cc3c(OC)ccc(OC)c3[nH]2)c1O | 20% | . | 6.3µM* | 4% | 0% | -3
O=C1CCCC2=C1C1(CCCCC1)N=C(Nc1nc3ccccc3s1)N2 | -2% | 0% | . | . | -2%[38.3 µM] | 2
CC#CC#Cc1cccc(=O)o1 | ? | 15% | 5µM* | -14% | ? | -3
C/C(=N\NC(=O)c1ccc(O)cc1)c1cccc(NC(=O)c2ccccc2C)c1 | -8% | . | 10µM* | 18% | 12% | 4
COc1ccc(S[C@@H]2C[C@@H](C(=O)Nc3ccc4nccnc4c3)N(C3Cc4ccccc4C3)C2)cc1 | . | . | . | . | 1% | .
CN(C)S(=O)(=O)c1cccc(NC(=S)Nc2ccc(Cl)cc2Cl)c1 | -2% | 1% | 6% | -1% | 16µM* | 1
N#Cc1ccc(Oc2cccc3cccnc23)c([N+](=O)[O-])c1 | -15% | . | -3% | 1% | 0% | 1
O=c1[nH]nc(N=Nc2c(O)[nH]c3ccc(F)cc23)c(=O)[nH]1 | . | . | -9% | . | 2% | -2
COc1cc2c3nnc(-c4ccc(F)cc4)c-3cn(Cc3cccc(C)c3)c2cc1OC | -6% | 3.5µM* | 10% | 3% | ? | 218*
CCC1(C2CCN(C(=O)c3ccc(C)c(C)c3)CC2)NC(=O)N(CCc2scnc2C)C1=O (stereo not drawn) | . | . | . | . | 0% | .
NS(=O)(=O)c1ccc(-c2ccc(/C=N/NC(=O)c3ccc([N+](=O)[O-])cc3)o2)cc1 | 0% | 14% | 1% | -2% | 40µM* | 3

Screening data (PubChem)
